Laboratory results published in PubChem BioAssay (EPA / NIEHS).
Records with an inconclusive call do not appear. Activity calls are given as the source filed them. How the source made its calls: active means hit-call score of the fitted dose curve at least 0.9, where 1 is the maximum; inconclusive means response in the unintended direction; inactive means score below 0.9.

Assay: ACEA_ER_AUC_viability: ACEA Biosciences xCELLigence Real-Time Cell Analysis on Estrogen Receptor Agonism for Viability (AID 2283782);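 further: continuous compound exposure with impedance area under curve over 80 h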
Procedure: ACEA_ER is a cell-based, single-readout assay that uses T47D, a human breast cell line, with measurements taken at 80 hours after chemical dosing in a 96-well plate, although TO2 (mc0.srcf) used a 384-well plate. Differences in plate size can be ignored given data normalization.ACEA_ER_AUC_viability is one of two assay component(s) measured or calculated from the ACEA_ER assay. It is designed to make measurements of real-time cell-growth kinetics, a form of growth reporter, as detected with electrical impedance signals by Real-Time Cell Electrode Sensor (RT-CES) technology.Data from the assay component ACEA_ER_AUC_viability was analyzed in the positive analysis fitting direction relative to DMSO as the negative control and baseline of activity. Using a type of growth reporter, loss-of-signal activity can be used to understand changes in the viability. Furthermore, this assay endpoint can be referred to as a secondary readout, because this assay has produced multiple assay endpoints where this one serves a viability function. To generalize the intended target to other relatable targets, this assay endpoint is annotated to the cell cycle intended target family, where the subfamily is cytotoxicity.
The xCELLigence system Multi-E-Plate stations were used to measure the time-dependent response to chemicals. Each compound was tested in an eight-point, 1:4 serial dilution series starting at a maximum final concentration of 100 uM. A maximum starting concentration of 0.5% DMSO was present in the 100 uM chemical samples and was diluted along with the test article dilution series. The screen was performed in biological duplicate using two separate, 96-well, E-Plates 96 for each dilution series (n = 2). Positive controls (MG132 and E2) and a negative control (assay media) were tested in quadruplicate on each testing plate. Then, 0.5% and 0.125% DMSO were tested in duplicates in each plate to serve as solvent controls for the 2 highest concentrations of testing compounds: 100 uM and 25 uM. Reference compounds were tested with 8 concentrations with 1:5 serial dilutions. All screening was carried out by ACEA Biosciences, Inc. (San Diego, CA). T-47D cells purchased from ATCC were maintained in RPMI1640 media supplemented with 10% characterized fetal bovine serum (FBS). Before screening, T-47D cells were preconditioned in assay medium: phenol red-free RPMI1640 supplemented with 10% charcoal-stripped FBS. Cells were then detached and seeded in E-Plates 96 in assay medium. After overnight monitoring of growth once every hour, compounds were added to […] cells and remained in the medium until the end of the experiment. Cellular responses were then recorded once every 5 min for the first 5 h, and once every hour for an additional 100 h.

| Compound | outcome | AC50 |
| --- | --- | --- |
| C[Si](C)(C)N[Si](C)(C)C | inactive |  |
| O=C(C=Cc1ccccc1)OCCc1ccccc1 |  | 58 µM (active) |
| CCCCCCCCCCCCc1ccc(O)cc1 |  | 20 µM (active) |
| COCC(=O)O | inactive |  |
| CCC1COC(=O)O1 (stereo not given) | inactive |  |
| CCCCC(C=O)CC (stereo not given) | inactive |  |
| CC(C)(C)C1CCC(=O)CC1 | inactive |  |
| Nc1ccc(O)c([N+](=O)[O-])c1 |  | 85.7 µM (active) |
| Cc1c(Cl)cccc1Cl | inactive |  |
| Nc1nc(N)nc(-c2ccccc2)n1 | inactive |  |
| CCCCCC[C@@H](O)C/C=C\CCCCCCCC(=O)OCC(O)CO (stereo not given in full) | inactive |  |
| CCCCCCCCCCCC(C)=O |  | 66.7 µM (active) |
| CC(=O)CCC=C(C)C | inactive |  |
| CCCC/C=C/C=C\C=O |  | 88.9 µM (active) |
| CN1CCN(C)CC1 | inactive |  |
| CCCCCCCCCCCCCc1ccccc1 | inactive |  |
| CC1(C)CCC[C@]2(C)[C@H]3CC(=O)O[C@]3(C)CC[C@@H]12 | inactive |  |
| CC1(C)C(=O)N(CO)C(=O)N1CO | inactive |  |
| CC(CC(C)C)=NO | inactive |  |
| CC1=NN(c2ccc(S(=O)(=O)O)cc2)C(=O)C1N=Nc1ccccc1 (stereo not given) | inactive |  |

| Compound | outcome | AC50 |
| --- | --- | --- |
| Cc1c[nH]c(=O)[nH]c1=O |  | 68.6 µM (active) |
| CC1=CC(C)C(C=O)CC1 (stereo not given) | inactive |  |
| CC(C)(c1ccccc1)c1ccc(Nc2ccc(C(C)(C)c3ccccc3)cc2)cc1 | inactive |  |
| CCCCCCCC(=O)OCC | inactive |  |
| O=C(Oc1ccccc1)c1ccccc1C(=O)Oc1ccccc1 |  | 86.1 µM (active) |
| CC(C)C(=O)OCCOc1ccccc1 | inactive |  |
| Cn1ccnc1 | inactive |  |
| COC(=O)c1ccccc1C | inactive |  |
| CCCCCCCOC(=O)c1ccc(O)cc1 |  | 24.1 µM (active) |
| Clc1cccnc1 | inactive |  |
| CC(C)c1ccc(O)c(C(C)C)c1 |  | 79.4 µM (active) |
| O=C1CCCCCCCCCCC1 | inactive |  |
| CC/C=C\C/C=C\C/C=C\CCCCCCCC(=O)OC | inactive |  |
| CC(C)[N+](C)(CCOC(=O)C1c2ccccc2Oc2ccccc21)C(C)C | inactive |  |
| CC(=O)CC(=O)Nc1ccccc1C | inactive |  |
| CCC(=O)C1CC(C(C)C)CC=C1C (stereo not given) | inactive |  |
| CCCCCCCCCCCCCCCCCCOS(=O)(=O)O |  | 75.4 µM (active) |
| C=CC(=O)NCOCCCC | inactive |  |
| O=C(O[C@@H]1Cc2c(O)cc(O)cc2O[C@@H]1c1cc(O)c(O)c(O)c1)c1cc(O)c(O)c(O)c1 |  | 61 µM (active) |
| CCC(C)c1ccccc1 (stereo not given) | inactive |  |
